# Results taken from PubChem BioAssay (NCATS).
# Several values for one entry are separate records, joined by “and”; a condition that tells them apart may be missing. Identical values can stand only once. Values without a mark were called inactive. Inconclusive results are not listed. A call without a number means that no potency is given here. Activity calls are given as the source filed them. Unless noted, the call rests on the fitted dose curve; in most records, active means well fitted curve in the direction sought with a large enough effect; inconclusive means small, poorly fitted or top-dose-only effect, or another doubt; inactive means no such curve, though single readings can be large; an effect the other way counts as inactive or inconclusive.
# How the values were obtained:
# [1] = target: Thyroid hormone receptor beta (Homo sapiens) (UniProt P10828); test: qHTS assay for small molecule antagonists of thyroid hormone receptor beta signaling (AID 588547; active means well fitted inhibition curve with a large enough effect in the signal ratio, with a control signal flat, not every such curve was filed as active; the % refers to the signal ratio; further: potency means the concentration at half of the fitted maximal effect;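 on activity change % (negative = inhibition): cells stimulated with 0.4 nM T3 agonist during compound exposure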); details: TR-UAS-bla HEK293, beta-lactamase ratio, antagonist mode, 18 h
# Summary of the method: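 Inhibition of T3-driven (0.4nM final) beta-lactamase reporter activity was measured over 0.59 nM to 92 uM compound after 18 h at 37 C. The cells were GripTite HEK293 TR-UAS-bla in charcoal/dextran-stripped serum, with CCF4 ratio read-out and IC50 from Hill fits.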
# [2] = qHTS assay for small molecule activators of the p53 signaling pathway (AID 651743; active means well fitted activation curve with a large enough effect in the signal ratio, not every such curve was filed as active; the % refers to the signal ratio); details: HCT-116 p53RE-bla, beta-lactamase FRET ratio, 16 h; active compounds read high
# Summary of the method: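 A beta-lactamase reporter under p53 response element control, stably carried by HCT-116 cells, reported pathway activation. Test compounds were applied for 16 hours at 37 C, and fluorescence was measured 2 hours after adding the B/G FRET substrate.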
# [3] = qHTS assay for environmental chemicals that activate the Aryl hydrocarbon Receptor (AhR) signaling pathway (AID 651777); details: 1A2-DRE human hepatoma cells, luciferase, 24 h; active compounds read high; further: nearly all actives have a fitted effect of over 15% in size
# Summary of the method: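 Measured luciferase activity, read 30 min after One-Glo addition at room temperature, from human hepatoma cells bearing a dioxin response element–CYP1A2 promoter reporter and exposed to compound for 24 hr at 37 C.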
# [4] = target: Peroxisome proliferator-activated receptor alpha (Homo sapiens) (UniProt Q07869); test: qHTS assay for small molecule agonists of the peroxisome proliferator-activated receptor alpha (PPARalpha) signaling pathway (AID 651778); details: PathHunter PPARalpha complementation, chemiluminescence, 6 h; max response: active compounds read high
# Summary of the method: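 Chemiluminescence from complemented enzyme reported PPARalpha activation in cells after 6 hr of compound treatment at 37 C. The detection reagent was incubated for 60 min at room temperature, and compounds were scored as agonists.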
# [5] = target: Voltage-gated inwardly rectifying potassium channel KCNH2 (Homo sapiens) (UniProt Q12809); test: qHTS Assay for Small Molecule Inhibitors of the Human hERG Channel Activity (AID 588834); details: U2OS BacMam hERG, FluxOR thallium flux fluorescence; series mostly up to 92.2 µM;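 further: top concentration of the series differs between compounds; lower thallium flux fluorescence means stronger hERG block; nearly all actives have a fitted effect of over 50% in size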
# Summary of the method: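 Thallium serves as surrogate for K+ influx through BacMam-delivered hERG in U2OS cells. Compounds are added for about 10 minutes after dye loading; stimulation buffer then starts flux, monitored kinetically on FDSS.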
# [6] = target: Luciferin 4-monooxygenase (Photinus pyralis) (UniProt P08659); test: Biochemical firefly luciferase enzyme assay for NPC (AID 624030); further: nearly all actives have a fitted effect of over 70% in size; further: potency means the concentration at half of the fitted maximal effect; details: purified P. pyralis luciferase, luminescence, 5 min; series mostly up to 58.6 µM
# Summary of the method: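 Direct inhibition of firefly luciferase enzyme (10 nM final, 50 mM Tris Acetate) assessed by luminescence within 5 minutes. Percent activity scaled between DMSO and PTC124 positive control, with concentration-effect curves classified by fit quality and response.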
# [7] = qHTS assay for small molecule agonists of the antioxidant response element (ARE) signaling pathway (AID 651741; active means well fitted activation curve with a large enough effect in the signal ratio; the % refers to the signal ratio); details: HepG2 ARE-bla reporter, beta-lactamase FRET ratio, 16 h; series mostly up to 96 µM
# Summary of the method: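 Agonist activity is measured as ARE-driven beta-lactamase expression in a stable HepG2 reporter line, using 16 h compound treatment at 37 C and a FRET substrate fluorescence readout after 2 h.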
# [8] = target: Tumor necrosis factor (Homo sapiens) (UniProt P01375); test: qHTS assay to identify small molecules that stimulate Tumor Necrosis Factor-alpha (TNF-alpha) secretion (AID 651757; active means well fitted curve in the direction sought with a large enough effect in the signal ratio; the % refers to the signal ratio); details: Human cells, HTRF 665/615 ratio; series mostly up to 92.2 µM
# Summary of the method: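 THP-1 cells, 3000/well; compound 17 hrs, 37 C; add cryptate/XL665 anti-TNF-alpha antibody pair; 3 hr RT; TR-FRET (HTRF) read of secreted TNF-alpha. Quantitative HTS format.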
# [9] = qHTS assay to identify small molecules that stimulate interleukin-8 (IL-8) secretion (AID 651758; active means well fitted activation curve with a large enough effect in the signal ratio; the % refers to the signal ratio); details: HTRF ratio (665/615); series mostly up to 92.2 µM
# Summary of the method: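 Secreted IL-8 measured homogeneously by TR-FRET (two labelled anti-IL-8 antibodies, 1-3 h at room temperature) after a 16 h, 37 C compound treatment of THP-1 cells at 2000 cells/well.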
# [10] = qHTS assay for small molecule activators of the nuclear factor-kappa B (NF-kB) signaling pathway (AID 651749; active means well fitted activation curve with a large enough effect in the signal ratio; the % refers to the signal ratio); details: NF-kB-bla ME-180 cells, beta-lactamase FRET ratio, 16 h; active compounds read high
# Summary of the method: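 FRET-based beta-lactamase detection in ME-180 cells reports NF-kB response-element-driven transcription following overnight (16 hr) compound treatment.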
# [11] = qHTS assay for small molecule disruptors of the mitochondrial membrane potential - 1 hr assay (AID 651754; calls by dose curve; further: nearly all actives have a fitted effect of over 35% in size); details: series mostly up to 92.2 µM
# Summary of the method: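 Read-out: dye fluorescence at 490 nm ex/535 nm em (monomers) and 540 nm ex/590 nm em (aggregates) in HepG2 cells. Compound exposure 1 hr at 37C, followed by 30 min dye loading.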
# [12] = qHTS assay for small molecule disruptors of the mitochondrial membrane potential - 5 hr assay (AID 651755; calls by dose curve; further: nearly all actives have a fitted effect of over 40% in size); details: JC-1-type ratio dye; series mostly up to 92.2 µM
# Summary of the method: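 Membrane-potential dye readout: red aggregate (540 ex/590 em) versus green monomer (490 ex/535 em) fluorescence after 30 min dye loading, following 5 hr compound exposure at 37C of overnight-plated HepG2 cells.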
# [13] = S16 Schwann cell viability assay (CellTiter-Glo assay) (AID 624031); details: S16 rat Schwann cells viability, 24 h; series mostly up to 57.5 µM;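 further: native untransfected S16 rat Schwann cells; cellular ATP luminescence as a viability measure; nearly all actives have a fitted effect of over 70% in size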
# Summary of the method: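 Rat S16 Schwann cells without reporter constructs received compound or DMSO for 24 h at 37 °C under 5% CO2. Cellular ATP was then quantified by CellTiter-Glo luminescence, with vehicle wells defined as 0% activity and cell-free wells as reference.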
# [14] = S16 Schwann cell PMP22 intronic element firefly luciferase assay (AID 624032); details: S16 rat Schwann cells, PMP22 element FLuc, 24 h; series mostly up to 57.5 µM; further: nearly all actives have a fitted effect of over 30% in size
# Summary of the method: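 Luciferase reporter of PMP22 intronic-element expression in stably transfected S16 rat Schwann cells, read by ONE-Glo luminescence after 24 h compound exposure at 37 C. Activity scaled between DMSO (0%) and positive-control PTC124; concentration-effect curves quality-classified.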
# [15] = S16 Schwann cell PMP22 intronic element beta-lactamase assay (AID 624044; calls by dose curve; further: nearly all actives have a fitted effect of over 15% in size); details: S16 rat Schwann cells, PMP22 element beta-lactamase FRET, 24 h; series mostly up to 38.3 µM
# Summary of the method: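 Beta-lactamase reporter under a PMP22 intronic regulatory element in stable S16 rat Schwann cells; 24 h compound exposure. 460 nm blue signal normalized between DMSO (0%) and potassium clavulanate, with 535 nm FRET tracking viability; curves classed by r2 and response.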
# Thyroid hormone receptor beta (Homo sapiens), sequence (P10828 whole entry, looked up): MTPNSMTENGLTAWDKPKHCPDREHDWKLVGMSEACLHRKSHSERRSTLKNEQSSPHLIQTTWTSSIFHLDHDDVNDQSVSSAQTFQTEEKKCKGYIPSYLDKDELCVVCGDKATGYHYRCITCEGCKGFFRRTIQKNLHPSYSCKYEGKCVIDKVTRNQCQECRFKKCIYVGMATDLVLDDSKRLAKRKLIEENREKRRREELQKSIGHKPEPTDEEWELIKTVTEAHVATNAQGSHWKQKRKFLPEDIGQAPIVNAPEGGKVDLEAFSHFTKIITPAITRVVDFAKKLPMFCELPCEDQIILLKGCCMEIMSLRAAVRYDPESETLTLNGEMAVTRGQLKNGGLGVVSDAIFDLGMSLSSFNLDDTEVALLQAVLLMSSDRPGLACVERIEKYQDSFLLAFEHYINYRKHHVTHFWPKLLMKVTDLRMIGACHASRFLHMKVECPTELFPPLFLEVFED
# Tumor necrosis factor (Homo sapiens), sequence (P01375 whole entry, looked up): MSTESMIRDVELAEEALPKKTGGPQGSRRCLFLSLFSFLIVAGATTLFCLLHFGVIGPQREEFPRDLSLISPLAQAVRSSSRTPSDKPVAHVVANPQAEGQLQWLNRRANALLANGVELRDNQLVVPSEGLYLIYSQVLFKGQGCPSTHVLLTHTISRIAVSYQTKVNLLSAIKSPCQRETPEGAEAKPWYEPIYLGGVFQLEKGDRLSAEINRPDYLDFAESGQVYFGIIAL
# Voltage-gated inwardly rectifying potassium channel KCNH2 (Homo sapiens), sequence (Q12809 whole entry, looked up): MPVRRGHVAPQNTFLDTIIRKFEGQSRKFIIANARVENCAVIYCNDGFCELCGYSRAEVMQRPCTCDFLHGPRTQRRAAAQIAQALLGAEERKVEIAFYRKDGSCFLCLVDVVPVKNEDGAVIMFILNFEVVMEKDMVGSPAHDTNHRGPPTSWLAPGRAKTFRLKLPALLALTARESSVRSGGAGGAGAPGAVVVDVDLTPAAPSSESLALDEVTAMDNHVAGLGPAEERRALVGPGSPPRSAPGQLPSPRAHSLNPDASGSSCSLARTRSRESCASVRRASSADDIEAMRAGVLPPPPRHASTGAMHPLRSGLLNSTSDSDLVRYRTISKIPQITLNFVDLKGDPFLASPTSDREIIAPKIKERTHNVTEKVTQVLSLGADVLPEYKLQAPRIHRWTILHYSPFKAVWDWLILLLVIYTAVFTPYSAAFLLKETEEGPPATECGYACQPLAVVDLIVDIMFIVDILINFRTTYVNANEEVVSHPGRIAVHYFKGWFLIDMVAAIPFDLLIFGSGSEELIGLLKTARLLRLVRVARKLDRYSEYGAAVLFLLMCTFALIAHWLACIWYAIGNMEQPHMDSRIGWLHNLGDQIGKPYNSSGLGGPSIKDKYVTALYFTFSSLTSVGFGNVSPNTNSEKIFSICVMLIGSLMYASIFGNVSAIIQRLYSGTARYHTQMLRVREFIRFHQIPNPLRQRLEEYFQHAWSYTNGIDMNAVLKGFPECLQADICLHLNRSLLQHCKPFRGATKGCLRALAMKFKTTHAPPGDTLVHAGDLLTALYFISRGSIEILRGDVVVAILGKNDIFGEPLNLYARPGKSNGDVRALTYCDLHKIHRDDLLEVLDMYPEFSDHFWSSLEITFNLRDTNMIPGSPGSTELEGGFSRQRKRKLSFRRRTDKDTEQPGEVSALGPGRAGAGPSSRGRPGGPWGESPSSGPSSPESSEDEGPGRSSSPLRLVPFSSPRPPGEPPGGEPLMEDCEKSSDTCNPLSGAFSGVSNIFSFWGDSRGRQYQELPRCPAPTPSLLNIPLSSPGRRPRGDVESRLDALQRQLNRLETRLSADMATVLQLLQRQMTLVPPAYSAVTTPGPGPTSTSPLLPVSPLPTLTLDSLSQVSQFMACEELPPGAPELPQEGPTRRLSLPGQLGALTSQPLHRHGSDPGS
# Luciferin 4-monooxygenase (Photinus pyralis), sequence (P08659 whole entry, looked up): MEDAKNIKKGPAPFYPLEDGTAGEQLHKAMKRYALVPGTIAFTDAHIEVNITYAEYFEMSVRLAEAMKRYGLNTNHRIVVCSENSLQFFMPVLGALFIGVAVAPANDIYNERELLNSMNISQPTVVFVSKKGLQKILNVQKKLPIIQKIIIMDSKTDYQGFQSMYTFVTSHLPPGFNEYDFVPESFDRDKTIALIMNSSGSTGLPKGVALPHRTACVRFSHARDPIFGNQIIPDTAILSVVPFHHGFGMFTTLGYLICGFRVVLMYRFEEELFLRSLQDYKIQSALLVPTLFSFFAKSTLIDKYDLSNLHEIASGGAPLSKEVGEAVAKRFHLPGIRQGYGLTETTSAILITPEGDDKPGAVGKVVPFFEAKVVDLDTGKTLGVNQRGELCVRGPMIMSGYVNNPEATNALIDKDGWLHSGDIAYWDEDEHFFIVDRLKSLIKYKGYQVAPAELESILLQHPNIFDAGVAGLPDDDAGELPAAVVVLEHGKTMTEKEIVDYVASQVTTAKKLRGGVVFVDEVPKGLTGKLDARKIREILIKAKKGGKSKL
# Peroxisome proliferator-activated receptor alpha (Homo sapiens), sequence (Q07869 whole entry, looked up): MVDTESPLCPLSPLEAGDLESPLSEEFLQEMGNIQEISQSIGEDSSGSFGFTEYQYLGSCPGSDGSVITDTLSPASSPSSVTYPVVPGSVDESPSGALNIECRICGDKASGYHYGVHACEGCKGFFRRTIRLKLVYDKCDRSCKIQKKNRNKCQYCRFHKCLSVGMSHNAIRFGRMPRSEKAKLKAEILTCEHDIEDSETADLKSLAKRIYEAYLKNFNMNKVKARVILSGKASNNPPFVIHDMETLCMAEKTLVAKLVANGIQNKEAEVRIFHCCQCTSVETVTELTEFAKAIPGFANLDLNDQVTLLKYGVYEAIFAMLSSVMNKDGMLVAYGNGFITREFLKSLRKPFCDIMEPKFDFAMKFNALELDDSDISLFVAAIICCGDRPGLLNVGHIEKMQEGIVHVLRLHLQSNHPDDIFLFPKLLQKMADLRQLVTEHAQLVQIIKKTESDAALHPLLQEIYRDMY
smiles,measurement,setting,value
CC(=O)S[C@@H]1CC2=CC(=O)CC[C@]2(C)[C@H]2CC[C@@]3(C)[C@@H](CC[C@@]34CCC(=O)O4)[C@H]12,Potency,[1],28.2 µM (active)
same,activation,[2],29.9%
same,activation,[3],-3.59%
same,max response,[4],-2.36%
COC(C)=O,activity change % (negative = inhibition),[1],-1.11%
same,outcome,[5],inactive
same,Potency,[6],inactive
same,Potency,[7],inactive
same,outcome,[8],inactive
same,outcome,[9],inactive
same,activation,[3],0.269%
same,max response,[4],6.49%
CCCCc1cc2c(=O)c(C(=O)OC)c[nH]c2cc1OCc1ccccc1,Potency,[6],inactive
Cc1cc(-n2c(=O)[nH]c(=O)n(C)c2=O)ccc1Oc1ccc(S(=O)(=O)C(F)(F)F)cc1,Potency,[6],inactive
O=C(OCCO)c1ccccc1O,Potency,[6],inactive
CN(C)Cc1ccccc1,activity change % (negative = inhibition),[1],-0.727%
same,outcome,[5],inactive
same,Potency,[6],inactive
same,Potency,[7],inactive
same,activation,[2],-3.48%
same,activation,[10],0.946%
same,outcome,[11],inactive
same,outcome,[12],inactive
same,outcome,[8],inactive
same,activation,[3],-1.16%
same,max response,[4],-9.3%
CN1CC(O)c2cc(N=NC(N)=O)c(O)cc21 (stereo not given),Potency,[6],inactive
CCCOc1ccc2nc(NC(=O)OC)sc2c1,outcome,[5],inactive
same,Potency,[6],1.14 µM (active)
same,Potency,[13],inactive
same,Potency,[14],inactive
same,outcome,[15],inactive
NCCCNCCCCNC(=O)C(O)NC(=O)CCCCCCN=C(N)N (stereo not given),Potency,[6],inactive
CCCCCCCCCCCCCCCCCC(=O)[O][Al],Potency,[6],inactive
CS(=O)(=O)Nc1cc2occ(NC=O)c(=O)c2cc1Oc1ccccc1,Potency,[6],inactive
O=C(O)CC(O)(CC(=O)O)C(=O)O,outcome,[5],inactive
same,Potency,[6],inactive
same,activation,[2],-3% and -0.0659% and -0.0181%
same,activation,[10],-0.675% and 0.892% and -1.06%
same,outcome,[11],inactive
same,outcome,[12],inactive
same,outcome,[8],inactive
same,outcome,[9],inactive
same,activation,[3],0.406% and -1.76% and 1.69%
same,max response,[4],-3.03% and 0.0721% and -1.17%
